Test results taken from PubChem BioAssay AID1233 (SRMLSC, 2008).
Potency and affinity values are given separately. The source made the active and inactive calls.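 How the source made its calls: active means a dose-response curve fit returns a half-maximal inhibitory concentration, extrapolated values included; inactive means the fit returns no such concentration.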

Each compound was assayed against HMG-CoA reductase [Enterococcus faecalis] (UniProt Q9FD70) (assay: class II HMG-CoA reductase inhibition potency – biochemical, Enterococcus faecalis, confirmation (AID 1233)). Conditions: purified E. faecalis HMGR, NADPH absorbance 340 nm kinetics; series mostly up to 100 µM.

outcome, inactive:
O=C1NCCCC1C(=O)Nc1ccccc1C(F)(F)F (configuration not stated)
O=C(Oc1ccccc1O)c1cccc2ccccc12
CCCS(=O)(=O)N1CCN(C(=O)c2ccc(-c3ccccc3)cc2)CC1
CC1=C(C)C(=O)C(N2CCOCC2)=CC1=O
Cc1ccc2nc(-c3cc(N)cc(N)c3)oc2c1
Cc1cccc(N/N=C(\C#N)S(=O)(=O)C(C)(C)C)c1
COCC(C)NC(=O)CSc1nc(-c2ccccc2)c(-c2ccccc2)o1 (configuration not stated)
O=C(COC(=O)c1cccnc1)c1ccc(Cl)c(Cl)c1
Cc1cc(C)nc(NC(=O)CCCC(=O)O)c1
CC(=O)Oc1ccccc1-c1nc(C)nc(N(C)C(C)=O)n1
CN(C)C(CNC(=O)CCOc1ccccc1)c1ccco1 (configuration not stated)
Cc1cc(NC(=O)c2c(F)cccc2Cl)no1
OC(COc1ccc(Cl)cc1)CN1CCCCC1 (configuration not stated)
Cc1nc([N+](=O)[O-])c(Br)n1CC(=O)c1cccc([N+](=O)[O-])c1
O=C(Nc1cccc(Br)c1)c1ccc2nc(N3C(=O)CCC3=O)sc2c1
COc1ccccc1C(=O)NCC(=O)NC1CCCc2ccccc21 (configuration not stated)
[O-]C1=N/[N+](=C/c2ccc(Cl)c(Cl)c2)CC1
CCOC(=O)C(NC(C)=O)(Nc1ccc(S(=O)(=O)Nc2cc(C)nc(C)n2)cc1)C(F)(F)F (configuration not stated)
O=C(CSCc1ccc(Cl)cc1)NCC1CCCO1 (configuration not stated)
O=C1c2ccccc2C(=O)N1CCC(O)C[N+](=O)[O-] (configuration not stated)
Cc1cccc(OCC(=O)NNC(=O)CCc2ccccc2)c1
Cc1c(CN2CCc3c([nH]c4ccccc34)C2C2CCCCC2)cnn1C (configuration not stated)
Cc1ccc(C(=O)NCc2ccccc2)c(F)c1F
COc1ccc(C(=O)Nc2ccc(NC(=O)c3cnccn3)cn2)cc1
O=C(NCC1CCCO1)c1ccc(Cl)c(F)c1F (configuration not stated)
CCN1CCN(CCC(=O)Nc2ccc3c(c2)OCO3)CC1
O=C(NCc1ccccc1Cl)c1cc([N+](=O)[O-])ccc1Cl
Cc1ccc(/C=C/S(=O)(=O)NCC(=O)O)cc1
N#CC(c1ccc(Cl)cc1)c1nc2ccccc2nc1C(F)(F)F (configuration not stated)
COc1cccc(NC(=O)c2ccc3snnc3c2)c1
COc1ccc(N2C(=O)CS/C2=C\[N+](=O)[O-])cc1
CCc1ccc(NC(=O)CSCc2ccc(C(=O)O)cc2)cc1
Cc1cc(C(=O)NN=C2CCCCC2)c2ccccc2n1
CC(C)(C)C(=O)N1CCC[C@H]1C(O)(c1ccccc1)c1ccccc1
COCCNC(=O)C1c2cc(OC)c(OC)cc2C(=O)N(C)C1c1cccnc1 (configuration not stated)
O=C(Nc1ccc(N2CCCCC2)cc1)c1ccc2c(c1)OCCO2
Cc1ccc2nsnc2c1N
